Screens from PubChem BioAssay.
A selection: hits, their analogues and other compounds. The true share with any hit is near 2.9%.
Nrf2 block: inhibitors of Nrf2 signaling; hit rate 2.1% among 360,000; AID 504444; A549 ARE-Fluc reporter, luciferase luminescence, 18-24 h; Potency, µM (highest dose often 46 µM), without a hit: at the top dose activity change, negative = inhibition, hits mostly inhibitors; also: % is scaled to controls: 0 for no effect and ±100 for the full control effect; nearly all actives have a fitted effect of over 60% in size
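Nrf2 activity is the BugLite luminescence, read 15 min after reagent at room temperature, following CellTiter-Fluor cytotoxicity readout (30 min, 37C). Compound titrations were applied for 18-24 h to 5000 A549 ARE_Fluc cells/well in 5% FBS OPTI-MEM.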
Nrf2 activator: Nrf2 pathway activation; hit rate 0.31% among 410,000; AREc32 ARE-luciferase reporter (MCF7-derived line), luminescence, 24 h; AID 624171; Potency, µM (highest dose often 46.1 µM), for the others: at the highest dose activation, actives largely listed as activators; also: % of control where 0% means no effect; nearly all actives have a fitted effect of over 65% in size
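Luciferase luminescence (Steady-Glo, 30 min at room temperature) served as the read-out of ARE activation in AREc32 cells treated with compounds for 24 hr at 37 deg C.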
ATXN2 expr inh: reduces ATXN2 reporter expression in HEK-293 cells. Potency, µM (top dose mostly 57 µM), for inactives: top-dose activity change, negative = inhibition, hits mostly inhibitors. HEK-293 ATXN2-luciferase reporter, luminescence, 24 h. hit rate 0.72% among 360,000; also: % is scaled to controls: 0 for no effect and ±100 for the full control effect; nearly all actives have a fitted effect of over 55% in size
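ATXN2-luciferase reporter cells (luciferase flanked by upstream and downstream ATXN2 gene portions) were treated 24 h at 37 °C with compounds at up to 57 uM. SteadyGlo luminescence gave expression; GF-AFC fluorescence gave viability.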
A549 tox-1: counter-screen for Nrf2 inhibitors: cytotoxicity in A549 cells. hit rate 0.16% among 390,000. Potency, µM (titrated, usually from 46 µM), for the others: at the top dose activity change, negative = cytotoxicity, usual class: inhibitors. AID 504648. A549 ARE-Fluc cells, CellTiter-Fluor viability, 18-24 h; also: % is scaled to controls: 0 for no effect and ±100 for the full control effect
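Cytotoxicity counterscreen: CellTiter-Fluor fluorescence was measured in A549 ARE_Fluc cells after 18-24 h of compound exposure in a concentration series. The subsequent BugLite luminescent read reports ARE-luciferase activity.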
S2 tox: reduces viability in counter-screen for ATXN expression inhibitors. S2 cells (HEK-293 line with an ATXN2-luciferase reporter) viability, CellTiter-Fluor protease fluorescence, 24 h. Potency, µM (highest dose often 56.7 µM), actives largely listed as cytotoxic. AID 651635. hit rate 0.49% among 400,000; also: nearly all actives have a fitted effect of over 40% in size
FLuc enzyme inh: blocks purified firefly luciferase in Nrf2 counterscreen. AID 720522. hit rate 4% among 1,400. Potency, µM (titrated, usually from 57.5 µM), inactives show at the highest dose activity change, negative = inhibition, most hits filed as inhibitors. purified firefly luciferase, luminescence inhibition. shares compounds with Nrf2 block; also: % is scaled to controls: 0 for no effect and ±100 for the full control effect; nearly all actives have a fitted effect of over 65% in size
Target sequence (P08659 whole entry, looked up): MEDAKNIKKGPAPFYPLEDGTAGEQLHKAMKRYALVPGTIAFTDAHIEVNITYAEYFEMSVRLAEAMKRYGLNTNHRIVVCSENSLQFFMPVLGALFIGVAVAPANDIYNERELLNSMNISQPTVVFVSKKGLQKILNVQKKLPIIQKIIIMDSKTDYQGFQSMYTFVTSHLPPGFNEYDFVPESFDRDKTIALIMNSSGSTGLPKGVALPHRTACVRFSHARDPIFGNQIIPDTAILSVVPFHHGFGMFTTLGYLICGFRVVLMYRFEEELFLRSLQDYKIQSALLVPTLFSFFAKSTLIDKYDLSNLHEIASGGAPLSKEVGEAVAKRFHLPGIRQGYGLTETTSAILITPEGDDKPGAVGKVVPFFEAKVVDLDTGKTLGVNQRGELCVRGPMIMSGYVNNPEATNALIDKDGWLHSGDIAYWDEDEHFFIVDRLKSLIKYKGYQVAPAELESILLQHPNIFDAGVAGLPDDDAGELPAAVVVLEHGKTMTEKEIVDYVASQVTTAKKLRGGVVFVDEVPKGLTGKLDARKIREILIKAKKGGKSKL
A549 tox-2: A549 cytotoxicity, Nrf2 inhibitor counterscreen; shares compounds with Nrf2 block; A549 ARE-Fluc cells, cytotoxicity counterscreen; Potency, µM (series often up to 46.1 µM), for inactives: at the highest dose activity change, negative = cytotoxicity, actives largely listed as inhibitors; hit rate 2% among 1,400; AID 720523;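 also: cells exposed to compounds for 18 to 24 hours; % is scaled to controls: 0 for no effect and ±100 for the full control effect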
Nrf2 ARE inh: Nrf2 inhibition confirmed, A549 ARE-luciferase | shares compounds with Nrf2 block | A549 ARE-firefly luciferase reporter, luminescence | Potency, µM (top dose mostly 46.1 µM), without a hit: top-dose activity change, negative = inhibition, hits mostly inhibitors | hit rate 74% among 1,400 | AID 720524; also: % is scaled to controls: 0 for no effect and ±100 for the full control effect; nearly all actives have a fitted effect of over 65% in size
Numbers without * were called inactive; i = inactive; ? = inconclusive; / = not tested or not shown; ! = a repeat was not active; [ ] = dose if it differs, or a comment. Calls follow the shape of the dose curve; as a rule, active = well fitted curve in the direction sought with a large enough effect; inconclusive = small, poorly fitted or top-dose-only effect, or another doubt; inactive = no such curve, though single readings can be large; an effect the other way counts as inactive or inconclusive. Potency is read from the fitted curve at half-maximal effect.

SMILES	Nrf2 block	Nrf2 activator	ATXN2 expr inh	A549 tox-1	S2 tox	FLuc enzyme inh	A549 tox-2	Nrf2 ARE inh
O=C1N(c2ccccc2)C[C@@H]2C[C@@H](c3cc4ccccc4o3)N3CCC[C@@]123	1.2µM*	0%	0.3µM*	?	?	-3%	-28%	2.6µM*
Cc1nc(C)c(C(=O)NNS(=O)(=O)c2ccc3ccccc3c2)s1	9.2µM*	-1%	-12%[11.3 µM]	-14%	i	4%	1%	?
COc1ncccc1C(=O)N1CCCC(N2CCN(c3cccc(Cl)c3)CC2)C1 (stereo not drawn)	8.2µM*	2%	-25%	4%	i	-1%	1%	?
Nc1nc(-c2ccco2)nn1C(=O)c1ccc(Cl)cc1	7.3µM*	-1%	5%	-7%	i	1%	0%	4.1µM*
CC(C)(C)c1ccc(-c2noc(CCC(=O)Nc3cccc(Cl)c3)n2)cc1	0.15µM*	-3%	?	1%	i	?	1%	/
CCOC(=O)N1CCN(C(=O)c2ccc(Cn3c(=S)[nH]c4cc5c(cc4c3=O)OCO5)cc2)CC1	9.2µM*	0%	-36%	?	i	-22%	-9%	8.2µM*
Cc1ccc(NC(=O)COc2ncnc3cc([N+](=O)[O-])ccc23)cc1S(=O)(=O)N1CCOCC1	-28%	-1%	3%	-6%	i	/	/	/
CN(C)C(=O)CCc1ccc2c3c([nH]c2c1)[C@]1(C)[C@@H](C(=O)N2CCOCC2)C[C@H](CC(=O)NCC24CC5CC(CC(C5)C2)C4)C(=O)N1CC3	9%	4%	9%	1%	i	/	/	/
Cc1csc(NC(=O)c2cc(C)nc3ccccc23)n1	-21%	18%	/	5%	i	/	/	/
Cc1cccc(NC(=O)CCCc2ccccc2)c1	?	3%	/	0%	?	/	/	/
COc1cc(/C=C/C(=O)c2ccc(NS(=O)(=O)c3ccc(C)cc3)cc2)ccc1OC(F)F	4%	?	?	-2%	?	/	/	/
O=C(C1CCN(c2ncnc3c2nc2n3CCCCC2)CC1)N1CCN(c2ccccc2F)CC1	?	0%	/	1%	?	/	/	/
CC(=O)N/C(=C\c1ccccc1)C(=O)OCC(=O)Nc1ccc(C)c(S(=O)(=O)N(C)C)c1	6%	-1%	5%	-1%	i	/	/	/
CC12CCC(=O)C=C1CCC1C2C(O)CC2(C)C1CCC2(O)C(=O)CO (stereo not drawn)	0.12µM*	0%	-6%	-9%	i	-1%	-5%	0.092µM*
Cc1cc(N(C)C)cc(C)c1/C=C/c1ccnc2ccccc12	/	/	/	/	/	?	?	9.2µM*
CCN(CC)S(=O)(=O)c1cccc(NC(=O)CNc2cccc(S(=O)(=O)N3CCOCC3)c2)c1	1.3µM*	2%	-32%	?	i	2%	-17%	2.1µM*
Cc1cc(C(=O)Cn2ncc(Cl)c(Cl)c2=O)c(C)n1CC(F)(F)F	?	?	?	3%	?	/	/	/
Cc1ccc(C)c(S(=O)(=O)N2CCN(C(=O)c3ccc(OCc4c(C)noc4C)cc3)CC2)c1	?	4%	0%	-3%	i	/	/	/
O=C(Nc1nc(-c2ccccc2)cs1)c1ccc(N2CCOCC2)c([N+](=O)[O-])c1	4.6µM*	0%	13µM*	?	?	?	?	7.3µM*
COCCn1c(CN2CCN(c3cccc(Cl)c3)CC2)nc2c1c(=O)n(C)c(=O)n2C	6.5µM*	0%	-30%	-26%	?	-1%	-5%	/
c1ccc2c(c1)CCN(c1ncnc3c1[nH]c1ccccc13)C2	5.8µM*	2%	?	-25%	?	-24%	-10%	5.8µM*
O=S(=O)(NCCSc1ccc(Cl)cc1)c1ccc2c(c1)OCCO2	-13%	2%	-9%	1%	i	/	/	/
CC(C)CN(CCCNC(=O)c1cc(-c2ccc(Br)s2)nc2ccccc12)CC(C)C	18%	3%	-1%	-5%	i	/	/	/
CC1=C([N+](=O)[O-])C(c2ccccc2Cl)NC(=O)N1 (stereo not drawn)	2%	0%	2%	5%	i	/	/	/
Cc1ccc2c(c1)[nH]c1c(N3CCN(Cc4ccccc4)CC3)ncnc12	8.2µM*	-2%	8.9µM*	?	/	-29%	?	12µM*
SMILES	Nrf2 block	Nrf2 activator	ATXN2 expr inh	A549 tox-1	S2 tox	FLuc enzyme inh	A549 tox-2	Nrf2 ARE inh
Cc1nn(C)cc1[C@@H]1C[C@H]2CN(Cc3cccc(Cl)c3)C(=O)[C@]23CCCN13	3%	3%	0%	4%	i	/	/	/
CCN1CCN(C(=O)CCc2nnc3ccc(N4CCN(c5cccc(OC)c5)CC4)nn23)CC1	1%	-1%	/	-11%	i	/	/	/
C[C@@H]1C[C@H]2[C@@H]3CCC4=CC(=O)C=C[C@]4(C)[C@@]3(F)C(O)C[C@]2(C)[C@@]1(O)C(=O)CO (stereo partly drawn)	0.0052µM*	/	/	-1%	/	0%	-3%	0.0065µM*
Nc1nc(Cl)nc2c1ncn2[C@H]1C[C@H](O)[C@@H](CO)O1	0.013µM*	0%	?	2%	i	-11%	1%	5.8µM*
Nc1ncnc2c(C3OC(CO)C(O)C3O)c[nH]c12 (stereo not drawn)	0.23µM*	0%	?	?	/	2%	?	0.1µM*
Cc1ccc(CCNc2ncnc3onc(C)c23)cc1	9.2µM*	5%	-29%	-1%	?	?	0%	5.8µM*
O=C(CN1C(=O)NC2(CCCC2)C1=O)NCCC1=CCCCC1	4%	0%	49%	3%	i	/	/	/
CCOC(=O)c1sc(NC(=O)c2cc(-c3ccccc3)nc3ccccc23)c(C#N)c1C	4.6µM*	0%	?	?	?	11µM*	?	6.5µM*
COC1CC(N)C2OC(c3ccccc3)OCC2O1 (stereo not drawn)	/	0%	/	/	i	/	/	/
Cc1ccc(CN2CCN(CCCn3cnc4c(OCc5ccccc5)ncnc43)CC2)cc1	?	9%	?	?	?	/	/	/
Cc1ccc(Cl)cc1NC(=O)CCS(=O)(=O)c1ccc2c(c1)n(C)c(=O)c(=O)n2C	-4%	0%	/	-7%	i	/	/	/
O=C(Nc1ccc(S(=O)(=O)N2CCCC2)cc1)c1ccc(CN2CCOCC2)cc1	4.1µM*	5%	?	-14%	?	-2%	-8%	8.2µM*
O=C1CC(Cc2ccc(Cl)cc2)C(=O)N1c1ccncc1 (stereo not drawn)	0%	-1%	-1%	-5%	i	/	/	/
